Experimental data from PMC5540273 (PLoS ONE, 2017).

What follows are molecules tested on RPS6KA5(Kin.Dom.1-N-terminal). Conditions: concentration: 1 μM, replicates: in singlicate; n = 1.
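Note: KINOMEscan kinase panel screen.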

SMILES | %Inh
COc1ccc(Nc2nccc(NCCNC(=O)c3cc4ccccc4s3)n2)cc1 [GSK1379896] | 3%
Cc1ccc(F)c(C(=O)Nc2cccc(-c3nn4ccccc4c3-c3ccnc(Nc4cccc(F)c4)n3)c2)c1F [GSK361061] | 21%
CC(C)(C)c1ccc2nccc(Nc3cccc(O)c3)c2c1 [GW856795] | 0%
COc1cc(Nc2ncc3c(C)nc(-c4cc5ccccc5[nH]4)n3n2)cc(OC)c1OC [GW869516] | 0%
COC(=O)Nc1nc2ccc(Oc3ccc(NC(=O)Nc4cc(C(F)(F)F)ccc4F)cc3)cc2n1C.Cl [GW692089] | 0%
CCCCc1nn2ncccc2c1-c1ccnc(Nc2ccc(N3CCN(C)CC3)cc2)n1 [GW684941] | 0%
O=C(O)C(F)(F)F.O=C(O)C(F)(F)F.O=c1[nH]ccc2nc(N[C@@H]3CCCNC3)nc(Nc3ccc(S(=O)(=O)N4CCOCC4)cc3)c12 [GSK2177277] | 77%
Cl.Cl.NCC(C(=O)Nc1cc(Br)c(-c2ccnc3[nH]ccc23)s1)c1ccccc1 (centres unmarked) [GSK1269851] | 10%
COc1ccc(-c2coc3ccc(-c4nnc(SCc5ccc(OC)c(C(F)(F)F)c5)o4)cc23)cc1 | 0%
COc1cccc(-c2ccc3c(NC(=O)C4CC4)n[nH]c3n2)c1 [SB-710903] | 20%
Oc1cc(Nc2ccnc3cc(I)ccc23)ccc1F [GW552771] | 5%
COc1cc2c(cc1OCCN1CCNCC1)ncc1c3ccc(C#N)cc3[nH]c21 | 0%
CCS(=O)(=O)c1ccc(OC)c(Nc2nccc(-c3c(-c4cccc(NC(=O)c5c(F)cccc5F)c4)nn4ncccc34)n2)c1 [GSK326180] | 25%
Cc1cccc(Nc2nc(N[C@H]3CCNC3)ncc2C(N)=O)c1.Cl [GSK2197149] | 2%
